# Compound activity as filed in PubChem BioAssay.
# The list is not random: actives were taken first. Their share in the collection is about 4.1%.
# pCIP destab – p/CIP protein destabilization; Q05BA5; F442A p/CIP-EGFP cells, EGFP fluorescence, 16 h; decrease of EGFP signal, % at 10 µM; actives 0.01% (n = 290,000); AID 1984;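 active means EGFP signal decrease of at least 30% at 10 µM or well 3 SD below plate mean, unless failing retest; inactive means the rest, including hits failing retest or dose response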
# FAS-TE inh – FAS thioesterase (human) inhibition. recombinant FAS-TE, OMFH fluorogenic substrate, fluorescence endpoint. P49327. actives 0.67% (n = 360,000). AID 602261. inhibition, % at 15 µM;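 active means compounds whose normalised, plate-corrected inhibition of enzyme fluorescence in the single-dose primary screen is 50% or more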;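 further: 0% = DMSO with enzyme and 100% = substrate without enzyme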
# MIN6 prolif – induces beta-cell replication in MIN6 cells | MIN6 cells proliferation, ATPlite luminescence, 48 h; cells starved in 0.2% serum; 100% = growth in 10% serum | proliferation, % at 10 µM | actives 0.29% (n = 330,000);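 active means compounds whose signal lies at least 3.5 SD above the mean of all wells on their plate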;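 further: 0% = DMSO-treated cells in low-serum medium and 100% = 10% serum control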
# MPTP block – blocks calcium-induced mitochondrial swelling. isolated mouse mitochondria, Ca2+ swelling absorbance, 30 min. inhibition, % at 10 µM. actives 1.4% (n = 360,000);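 active means inhibition of 50% or more, scaled per plate between neutral and stimulator controls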;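 further: 0% = DMSO wells given calcium and 100% = 1 mM EGTA wells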
# GRIN3A LBD mod – modulates the human NR3A ligand-binding domain | Tm shift relative to glycine control, % at 25 µM | NR3A LBD differential scanning fluorimetry, Tm shift; 0% = protein alone, 100% = glycine-bound protein | actives 2.5% (n = 340,000);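 active means melting temperature shift of at least 10% of the positive control shift, at one fixed dose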
# * marks the source's active call; other numbers are inactive results; / = not tested or not shown.
SMILES,pCIP destab,FAS-TE inh,MIN6 prolif,MPTP block,GRIN3A LBD mod
CC(C)CN(CCNC(=O)c1cn(C)c2ccc(S(=O)(=O)N3CCCC3)cc2c1=O)CC(C)C,4,-6,-2,1,26*
COc1cccc(CNC(=O)[C@@H]2CCCN2C(=O)[C@H]2CCCCN2C(=O)c2cccs2)c1,/,-7,/,0,/
Cc1ccn2cc(-c3cccc(NC(=O)c4cccs4)c3)nc2c1,1,4,-4,1,1
O=[N+]([O-])c1cc(Br)c(O)c(C=Nc2ccc(N3CCOCC3)cc2)c1,-22,-2,-4,12,-4
COc1ccc(NC(=O)c2ccc3[nH]c(C)c(C)c3c2)cc1,-18,3,0,-1,29*
COC(/C=C/Nc1ccc(Br)cc1)=C(C#N)C#N,-5,-8,-2,1,-1
O=C(CSCc1c(Cl)cccc1Cl)Nc1ccccc1-c1ccccc1,-4,28,/,2,15*
Nc1c2c(nc3ccc(Br)cc13)N(c1ccccc1)CC2,4,10,1,9,10*
Cc1onc(-c2c(Cl)cccc2Cl)c1C(=O)NC(=S)Nc1sc2c(c1C(N)=O)CCC(C)C2 (stereo unspecified),-9,6,-1,3,30*
COc1cccc(C(C)(O)c2nc(-c3ccccc3)cs2)c1 (stereo unspecified),/,11,/,3,/
CCC(C(=O)Nc1cccc(S(=O)(=O)N(C)c2ccccc2)c1)c1ccccc1 (stereo unspecified),/,32,-8,4,-2
CCCCOP(=O)(c1ccc(N(C)C)cc1)C(Nc1ccccc1)c1ccccc1 (stereo unspecified),-1,19,0,5,13*
CC(C)(C)c1ccc(C2=CC(c3ccccc3F)n3ncnc3N2)cc1 (stereo unspecified),/,1,-4,1,0
COc1cc(C=C2C(=O)C=CC2=O)ccc1O,/,-2,/,8,/
Oc1cccc(Nc2nc(-c3ccccc3)nc3ccccc23)c1,-6,20,-7,3,28*
Cc1ccc(Cn2c(C(C)Nc3nc(-c4ccc(Cl)c([N+](=O)[O-])c4)cs3)nc3cc(C(F)(F)F)ccc32)cc1 (stereo unspecified),/,46,-8,2,14*
COc1cc(C(=S)N2CCOCC2)cc(OC)c1OC(=O)c1ccccc1Cl,/,8,/,-1,/
O=C(CSc1nc2ccccc2n1CC(=O)NCc1ccccc1)NCc1ccco1,-4,-4,-4,-1,0
CCOC(=O)C[C@@H]1OC[C@H](C(C)C)N1S(=O)(=O)c1ccc(C)cc1,/,/,/,8,/
Cc1ccccc1NCC(=O)N/N=C/c1c[nH]c2ccccc12,6,15,-2,0,24*
OC(CN1CCCCC1)Cn1c2ccc(Cl)cc2c2cc(Cl)ccc21 (stereo unspecified),-2,-48,-7,-1,-9
COc1ccc(C(=O)NCC(C)(C)N2CCOCC2)cc1S(=O)(=O)NCc1ccc(Cl)cc1,/,-4,/,-1,0
COc1ccccc1-c1cc(C(F)(F)F)n2ncc(S(=O)(=O)c3ccccc3)c2n1,-4,22,-2,2,24*
CC(c1ccccc1)N(NC(=O)C(O)(c1ccccc1)c1ccccc1)C(=O)c1ccccc1 (stereo unspecified),-2,-10,0.0*,7,-3
COc1ccc(C(O)(CCC(C)C)C(CN2CCOCC2)c2ccc(Cl)cc2)cc1 (stereo unspecified),-18,23,-4,1,16*
SMILES,pCIP destab,FAS-TE inh,MIN6 prolif,MPTP block,GRIN3A LBD mod
Cc1ccccc1OCC(=O)NC(=S)Nc1cccc2cc(O)ccc12,3,17,-2,3,19*
COc1ccc(C2=C(CN(C)C)C(c3ccccc3)c3ccccc3O2)cc1 (stereo unspecified),-3,12,-4,3,11*
CNc1cnc(-c2ccc(F)c(F)c2F)cn1,/,-3,/,1,/
Cc1nn(-c2ccccc2)c2c1C(c1ccc(O)c(O)c1)N1C(=N2)C(Nc2ccccc2)=Nc2ccccc21 (stereo unspecified),-9,-4,-7,-4,1
O=C(Nc1nnc(CSCc2ccc(Cl)cc2)s1)c1cccc([N+](=O)[O-])c1,1,42,0,31,19*
COc1ccccc1CNS(=O)(=O)c1ccc(NC(C)=O)cc1,7,-5,1,-1,1
CC1=NN(c2ccccc2)C(=O)C1C(=O)c1cc([N+](=O)[O-])cc([N+](=O)[O-])c1 (stereo unspecified),0,10,3,3,-2
CC(=O)c1sc2nsc(SCCN3CCCC3)c2c1N,-3,-5,4,2,3
